# Results from the supplement of paper PMC6805474.
# Test system: Schistosoma mansoni schistosomula (LE)
# Test: XTT viability relative to DMSO control; higher = more viable (less active)
# Conditions: 72 h; 10 µM
# Experimental: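 XTT/PMS was then added for a further 24 h (72 h total) and A450 was read. % viability = (sample - heat-killed control)/(DMSO control - heat-killed control) x 100, from duplicate wells in two independent experiments.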
row,Structure (SMILES),XTT viability [%]
1,CC1(C)OB(O)c2ccc(C3=NOC(c4cc(Cl)c(F)c(Cl)c4)(C(F)(F)F)C3)cc21 (centres undefined),33.5
2,CO/C=C(/C(=O)OC)c1ccccc1Oc1cc(Oc2ccccc2C#N)ncn1,79.5
3,CC(C)(C)C(O)C(Oc1ccc(-c2ccccc2)cc1)n1cncn1 (centres undefined),106
4,O=C1O[C@@H](COc2ccon2)CN1c1cc(F)c(C2=CCN(Cc3ccccc3)CC2)c(F)c1,72.9
5,Cc1nn(C)c(C)c1NS(=O)(=O)c1c(Cl)cc(-c2ccnc(N3CCNCC3)c2)cc1Cl,121
6,Nc1c2c(nc3sc4c(c13)CCCC4)CCCC2,89.4
7,Cc1cc(C2=NOC(c3cc(Cl)c(F)c(Cl)c3)(C(F)(F)F)C2)ccc1C(=O)NCc1ccc2c(c1)C(C)(C)OB2O (centres undefined),23.2
8,O=C1O[C@@H](CO)CN1c1cc(F)c(C2=CCN(Cc3ccccc3)CC2)c(F)c1,127
9,Cc1nn(Cc2ccccc2)c(Cl)c1C(=O)NC1CCCCCC1,87.9
10,CO/N=C(\C(=O)OC)c1ccccc1CO/N=C(\C)c1cccc(C(F)(F)F)c1,109
11,CCc1nn(C)c(C(=O)NCc2ccc(Oc3ccc(C)cc3)cc2)c1Cl,72.8
12,Cc1cccc(C(=O)Nc2ccnc(N(C)C3CCN(CC(C)C)CC3)c2)c1,125
13,CC1COC(Cn2cncn2)(c2ccc(Oc3ccc(Cl)cc3)cc2Cl)O1 (centres undefined),47.3
14,CO[C@@H]1CN(c2ccc(C#CC3(O)CN4CCC3CC4)c(Cc3ccccc3)n2)C[C@H]1O (some centres undefined),90.7
